{"source": "PubChem BioAssay AID2187", "about": "(The Scripps Research Institute Molecular Screening Center, 2009)", "note": "Screen size: about 1,300 compounds; about 1,200 (92%) were called active. The set was probably picked from earlier hits. The list is a sample of the results. Unmarked numbers belong to inactive results.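 How the source made its calls: active means inhibition of the VIM-2 beta-lactamase enzyme above about 11% from the earlier first-round screen (limit read from the data); inactive means the rest.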"}
{"test_system": "VIM-2 metallo-beta-lactamase (Pseudomonas aeruginosa)", "experiment": "inhibition of VIM-2 nitrocefin hydrolysis – biochemical, epi-absorbance, hits shared with IMP-1 screen, confirmation (AID 2187);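 further: 0% = VIM-2 with DMSO and 100% = buffer wells without enzyme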", "conditions": "purified VIM-2, nitrocefin hydrolysis, at 5.6 µM, hits give high values"}
{"smiles": "COc1ccc(Nc2cc(C)nc(-n3nc(C)cc3C)n2)cc1", "inhibition": "25.1% (active)"}
{"smiles": "Nc1cccc2c1C(=O)N(Cc1nnc(-c3ccccc3Br)o1)C2=O", "inhibition": "18.7% (active)"}
{"smiles": "COc1ccc(/C=N/N(C)C2=NS(=O)(=O)c3ccccc32)cc1OC", "inhibition": "20.6% (active)"}
{"smiles": "COc1cc(NC(=O)C2=C(C)OCCS2)c(Cl)cc1C(=O)NCCN1CCN(C)CC1", "inhibition": "34.3% (active)"}
{"smiles": "CCc1cc(=O)oc2cc(C)cc(OCC(=O)N3CCC[C@@H]3C(=O)O)c12", "inhibition": "19.7% (active)"}
{"smiles": "COc1cc(/C=N/Nc2nn3cnnc3c3ccccc23)cc(OC)c1OC", "inhibition": "53.9% (active)"}
{"smiles": "CCC1CCCCN1CCCNC(=O)c1cc2c(Cl)nc3ccccc3c2s1", "note": "(stereo unspecified)", "inhibition": "32.2% (active)"}
{"smiles": "Clc1cc(-c2ccc(/C=N/n3cnnc3)o2)ccc1Br", "inhibition": "57% (active)"}
{"smiles": "Cc1nc2ccccc2c2oc(C(=O)NCCCN3CCC(C)CC3)cc12", "inhibition": "29.2% (active)"}
{"smiles": "CC(C)(C)CC(=O)Nc1nnc(SCC(=O)NCc2cccs2)s1", "inhibition": "27.4% (active)"}
{"smiles": "COc1ccc(-c2nn3c(-c4ccccc4)nnc3s2)cc1OC", "inhibition": "34.6% (active)"}
{"smiles": "COc1ccc(CCn2c(=N)c(C(=O)NCC3CCCO3)cc3c(=O)n4cccc(C)c4nc32)cc1OC", "note": "(stereo unspecified)", "inhibition": "27.6% (active)"}
{"smiles": "COc1cc(-c2nn3c(-c4cccc(C)c4)nnc3s2)cc(OC)c1OC", "inhibition": "22.1% (active)"}
{"smiles": "O=C(COc1cc2oc(=O)c3c(c2cc1Cl)CCC3)NCCCN1CCOCC1", "inhibition": "34.9% (active)"}
{"smiles": "O=C1Nc2cc(C(=O)N3CCC(N4CCCCC4)CC3)ccc2S/C1=C\\c1ccccc1", "inhibition": "38.5% (active)"}
{"smiles": "O=C(NC(=S)Nc1ccccc1C(=O)O)c1ccc(-c2ccc(Br)cc2)o1", "inhibition": "8.47% (active)"}
{"smiles": "CCOCCCNc1c(CC)c(C)c(C#N)c2nc3ccccc3n12", "inhibition": "20.6% (active)"}
{"smiles": "CCCc1ccc(OCCNC(=O)c2ccco2)cc1", "inhibition": "0.92%"}
{"smiles": "COc1nc(N=C(N)N)nc2c(C)cccc12", "inhibition": "24.9% (active)"}
{"smiles": "Cn1c(-c2sccc2OCc2cccc(C(F)(F)F)c2)n[nH]c1=S", "inhibition": "37.3% (active)"}
{"smiles": "Nc1nnc2c(C(F)(F)F)nc3ccccc3n12", "inhibition": "21.3% (active)"}
{"smiles": "CCN(CC)CCOc1ccc2c(c1)C(=NNC(=O)c1ccccn1)c1cc(OCCN(CC)CC)ccc1-2", "inhibition": "43.4% (active)"}
{"smiles": "CCN1CCN(CCNC(=O)c2ccc3c(c2)NC(=O)/C(=C\\c2ccc(OC)c(OC)c2)S3)CC1", "inhibition": "30.4% (active)"}
{"smiles": "NC(=O)C1CCN(C(=O)COc2ccc3c4c(c(=O)oc3c2)CCC4)CC1", "inhibition": "22.5% (active)"}
{"smiles": "CCN1CCN(C(=O)Cn2nc(C)n3c(cc4c(OC)cccc43)c2=O)CC1", "inhibition": "41.4% (active)"}
{"smiles": "CCN(CC)c1ccc2cc(C(N)=O)/c(=N\\NC(=O)c3ccncc3)oc2c1", "inhibition": "37.4% (active)"}
